# Measured values as given in the supplement of paper PMC8728848.
# The entries come from a sample that favours the strongest signals as a whole.
# How the values were obtained:
# Assay in all cases: glycan array binding signal (z-score within array); higher = stronger binding
# Conditions in all cases: glycan notation: IUPAC condensed, linker removed
# Fuc(a1-2)Gal = target: Fuc(a1-2)Gal
# How it was run: (§1)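 Glycan array data came from 3228 arrays in the Consortium for Functional Glycomics database, and only arrays with an available protein sequence were kept. Glycan names were put into IUPAC-condensed notation, and columns mapping to the same glycan were averaged. The binding signal is a within-array Z-score, averaged across arrays of one protein sequence run at different concentrations or buffers and across linkers. A negative Z-score can be read as non-binding.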
# [1] = target: Fuc(a1-2)Gal(b1-3)GalNAc(b1-4)[Neu5Ac(a2-3)]Gal(b1-4)Glc
# How it was run: as §1
# [2] = target: Fuc(a1-2)Gal(b1-4)[Fuc(a1-3)]GlcNAc(b1-2)Man(a1-3)[Fuc(a1-2)Gal(b1-4)[Fuc(a1-3)]GlcNAc(b1-2)Man(a1-6)]Man(b1-4)GlcNAc(b1-4)[Fuc(a1-6)]GlcNAc
# How it was run: as §1
# [3] = target: Fuc(a1-2)Gal6S(b1-3)GlcNAc6S
# How it was run: as §1
# [4] = target: Fuc(a1-2)Gal6S(b1-4)Glc6S
# How it was run: as §1
# [5] = target: Fuc(a1-2)[GalNAc(a1-3)]Gal(b1-4)GlcNAc(b1-2)Man
# How it was run: as §1
# [6] = target: Fuc(a1-2)[GalNAc(a1-3)]Gal(b1-4)GlcNAc(b1-6)GalNAc
# How it was run: as §1
# [7] = target: Fuc(a1-3)[Gal(b1-4)]Glc6S
# How it was run: as §1
# [8] = target: Fuc(a1-3)[Gal3S(b1-4)]Glc
# How it was run: as §1
# [9] = target: Gal(a1-3)Gal(b1-3)GlcNAc(b1-3)GalNAc
# How it was run: as §1
# [10] = target: Gal(a1-3)[Gal(a1-4)]Gal(b1-4)GlcNAc
# How it was run: as §1
# [11] = target: Gal(a1-4)Gal(b1-4)GlcNAc(b1-2)Man(a1-3)[Gal(a1-4)Gal(b1-4)GlcNAc(b1-2)Man(a1-6)]Man(b1-4)GlcNAc(b1-4)GlcNAc
# How it was run: as §1
# [12] = target: Gal(a1-4)Gal(b1-4)GlcNAc(b1-3)Gal(b1-4)Glc
# How it was run: as §1
# [13] = target: Gal(b1-3)GlcNAc(b1-3)Gal(b1-4)GlcNAc(b1-2)[Gal(b1-3)GlcNAc(b1-3)Gal(b1-4)GlcNAc(b1-6)]Man(a1-6)[Gal(b1-3)GlcNAc(b1-3)Gal(b1-4)GlcNAc(b1-2)Man(a1-3)]Man(b1-4)GlcNAc(b1-4)[Fuc(a1-6)]GlcNAc
# How it was run: as §1
# [14] = target: Gal(b1-3)GlcNAc(b1-3)Gal(b1-4)GlcNAc(b1-3)Gal(b1-4)GlcNAc(b1-2)[Gal(b1-3)GlcNAc(b1-3)Gal(b1-4)GlcNAc(b1-3)Gal(b1-4)GlcNAc(b1-6)]Man(a1-6)[Gal(b1-3)GlcNAc(b1-3)Gal(b1-4)GlcNAc(b1-3)Gal(b1-4)GlcNAc(b1-2)Man(a1-3)]Man(b1-4)GlcNAc(b1-4)[Fuc(a1-6)]GlcNAc
# How it was run: as §1
# [15] = target: Gal(b1-3)GlcNAc(b1-6)Gal(b1-4)GlcNAc
# How it was run: as §1
# [16] = target: Gal(b1-3)[Fuc(a1-4)]GlcNAc
# How it was run: as §1
# [17] = target: Gal(b1-4)GlcNAc(b1-2)Man(a1-3)[Gal(b1-4)GlcNAc(b1-2)Man(a1-6)][Gal(b1-4)GlcNAc(b1-4)]Man(b1-4)GlcNAc(b1-4)[Fuc(a1-6)]GlcNAc
# How it was run: as §1
# [18] = target: Gal(b1-4)GlcNAc(b1-2)Man(a1-3)[Gal(b1-4)GlcNAc(b1-2)Man(a1-6)][GlcNAc(b1-4)]Man(b1-4)GlcNAc(b1-4)[Fuc(a1-6)]GlcNAc
# How it was run: as §1
# [19] = target: Gal(b1-4)GlcNAc(b1-2)Man(a1-6)[Man(a1-3)]Man(b1-4)GlcNAc(b1-4)GlcNAc
# How it was run: as §1
# [20] = target: Gal(b1-4)GlcNAc(b1-2)[Gal(b1-4)GlcNAc(b1-4)]Man(a1-3)[GlcNAc(b1-4)][Gal(b1-4)GlcNAc(b1-2)Man(a1-6)]Man(b1-4)GlcNAc(b1-4)GlcNAc
# How it was run: as §1
# [21] = target: Gal(b1-4)GlcNAc(b1-3)Gal(b1-4)GlcNAc(b1-3)Gal(b1-4)GlcNAc(b1-3)Gal(b1-4)GlcNAc(b1-2)Man(a1-3)[Gal(b1-4)GlcNAc(b1-3)Gal(b1-4)GlcNAc(b1-3)Gal(b1-4)GlcNAc(b1-3)Gal(b1-4)GlcNAc(b1-2)Man(a1-6)]Man(b1-4)GlcNAc(b1-4)GlcNAc
# How it was run: as §1
# [22] = target: Gal(b1-4)GlcNAc(b1-3)Gal(b1-4)GlcNAc(b1-3)Gal(b1-4)GlcNAc(b1-3)Gal(b1-4)GlcNAc(b1-2)Man(a1-3)[Gal(b1-4)GlcNAc(b1-3)Gal(b1-4)GlcNAc(b1-3)Gal(b1-4)GlcNAc(b1-3)Gal(b1-4)GlcNAc(b1-2)Man(a1-6)]Man(b1-4)GlcNAc(b1-4)[Fuc(a1-6)]GlcNAc
# How it was run: as §1
# [23] = target: Gal(b1-4)GlcNAc(b1-3)[Fuc(a1-3)GlcNAc(b1-6)]Gal(b1-4)Glc
# How it was run: as §1
# [24] = target: Gal3S(b1-3)[Fuc(a1-4)]GlcNAc
# How it was run: as §1
# Gal3S(b1-4)GlcNAc = target: Gal3S(b1-4)GlcNAc
# How it was run: as §1
# [25] = target: Gal3S(b1-4)[Fuc(a1-3)]GlcNAc
# How it was run: as §1
# Gal6S(b1-4)GlcNAc = target: Gal6S(b1-4)GlcNAc
# How it was run: as §1
binder,measurement,setting,value
PX14343F-bfa-562-20-562 (Bacteroides fragilis) (protein) CDDFLDSFPQDTVTNENFWKSKEDADKVLVDIYASLLPKDAIFFDEAMSDNAYLVWDWWGGAQQVANGSYTTSGEIPTNRWNGSYEVIRKCWFLLEGIEKIEDISEQDKNKIIGETYFMLAYNYYVLTSYFGDVPLVTKTLAIPESKQLVRTPKAEVVDYAINKLKEAAVMLEGLSQEKGRVTADACRFLIARMYLYNGDYSNVLETVKLLEGKYQLYREGDTPYEDLFSGVAENSCEVILSVVCDKRVGEIYTSHGGNGIMLLKGITGEDPYRGVTPSGSLVDAYPMADGRLIHEAGSSYDPKKPYEGRDPRFYQSIVYPTGQIKYLDVETGTVKERLYDPEDPTTVPEHQYNYSQPSATGYMWNKYIDYSVYAMNSVWDCTNDIIVFRYADVLLMKAEALLQTKGESAKEEVCNLIDQLRDRCSCGRVHRENYNSKDELMELLKNERRIELANEGLRYMDLIRWKDAEKNTIVTGVGLTGQMYGAYMRKDGVGKDDKTVDVDNTPRRYIETRYFNASKGYLFPIPQKERDLNPNLTQNPNW,glycan array binding signal (z-score),Fuc(a1-2)Gal,-0.039
same,glycan array binding signal (z-score),[1],0.115
same,glycan array binding signal (z-score),[2],-0.43
same,glycan array binding signal (z-score),[3],1.48
same,glycan array binding signal (z-score),[4],0.012
same,glycan array binding signal (z-score),[5],0.033
same,glycan array binding signal (z-score),[6],-0.301
same,glycan array binding signal (z-score),[7],-0.078
same,glycan array binding signal (z-score),[8],-0.368
same,glycan array binding signal (z-score),[9],-0.716
same,glycan array binding signal (z-score),[10],3.69
same,glycan array binding signal (z-score),[11],1.42
same,glycan array binding signal (z-score),[12],-0.481
same,glycan array binding signal (z-score),[13],1.83
same,glycan array binding signal (z-score),[14],1.38
same,glycan array binding signal (z-score),[15],-0.369
same,glycan array binding signal (z-score),[16],-0.027
same,glycan array binding signal (z-score),[17],-0.394
same,glycan array binding signal (z-score),[18],-0.937
same,glycan array binding signal (z-score),[19],0.332
same,glycan array binding signal (z-score),[20],0.08
same,glycan array binding signal (z-score),[21],0.79
same,glycan array binding signal (z-score),[22],-0.007
same,glycan array binding signal (z-score),[23],1.78
same,glycan array binding signal (z-score),[24],-0.53
same,glycan array binding signal (z-score),Gal3S(b1-4)GlcNAc,0.086
same,glycan array binding signal (z-score),[25],0.472
same,glycan array binding signal (z-score),Gal6S(b1-4)GlcNAc,0.658
